Source: PubChem BioAssay (NCATS)
Results filed as inconclusive are left out. Unmarked numbers belong to inactive results. Calls follow the shape of the dose curve; as a rule, active = well fitted curve in the direction sought with a large enough effect; inconclusive = small, poorly fitted or top-dose-only effect, or another doubt; inactive = no such curve, though single readings can be large; an effect the other way counts as inactive or inconclusive.

These compounds were tested against Aldehyde dehydrogenase, mitochondrial (Homo sapiens) (UniProt P05091) (assay: qHTS for Inhibitors of the Aldehyde Dehydrogenase Family (ALDH2) Primary screen (AID 2061308;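 also: plate controls were vehicle for no effect and reference inhibitor for full effect; nearly all actives have a fitted effect of over 55% in size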)). Settings: ALDH2 enzyme inhibition qHTS, 1536-well; series mostly up to 56 µM; activity change, negative = inhibition: at the top concentration.
For COC(=O)[C@H](Cc1cccc(C(=N)N)c1)[C@@H](C)NC(=O)c1ccc(-c2cc[n+]([O-])cc2)cc1, the “activity change, negative = inhibition” value was 24.9%.
With CC(=O)O[C@H]1[C@H](Oc2ccccc2COC(=O)C2(O)C=CCCC2=O)O[C@H](CO)[C@@H](O)[C@@H]1O (some centres undefined) the “activity change, negative = inhibition” value was 24.1% [at 28 µM].
CC(C)CCC(=O)CC1c2ccccc2C(=O)N1c1ccc2ccc(Cl)nc2n1 (centres undefined) was tested, and the “activity change, negative = inhibition” value was 3.17%.
C[C@@H]1CC[C@]2(C(=O)O[C@@H]3O[C@H](CO[C@@H]4O[C@H](CO)[C@@H](O[C@@H]5O[C@@H](C)[C@H](O)[C@@H](O)[C@H]5O)[C@H](O)[C@H]4O)[C@@H](O)[C@H](O)[C@H]3O)CC[C@]3(C)C(=CCC4[C@@]5(C)C[C@@H](O)[C@H](O)[C@@](C)(CO)C5CC[C@]43C)C2[C@H]1C (some centres undefined) was tested, and the “activity change, negative = inhibition” value was 3.81% [at 16.9 µM].
In the case of C=C1C(=O)O[C@@H]2C[C@H](C)C3=CC(=O)[C@H](O)[C@@]3(C)C[C@H]12, the “activity change, negative = inhibition” value is reported as 10.6%.
In the case of CC1(C)CCCC2(C)C1C(=O)C=C(C(=O)O)C2(O)C(=O)O (centres undefined), the “activity change, negative = inhibition” value is reported as -5.08%.
In the case of CC(C)(O)C1CC(=O)C2(C)C(CCC3(C)C(c4ccoc4)OC(=O)C4OC432)C12CCC(=O)OC2 (centres undefined), the “activity change, negative = inhibition” value is reported as -7.28% [at 28 µM].
For C/C(=C/CO)CC[C@H]1[C@]2(C)C[C@H](O)CC(C)(C)[C@H]2CC[C@]1(C)O, the “activity change, negative = inhibition” value was -0.804%.
Work on CC(=O)N[C@@H](CCCCN)C(=O)N(C)[C@@H](CC(C)C)C(=O)N[C@H](C(=O)N(C)[C@@H](Cc1ccccc1)C(=O)N[C@H](Cc1ccccc1)C(N)=O)C(C)C yielded an activity change, negative = inhibition of 0.957% [at 5.59 µM].
COC1OC(O)C2(CCC3(O2)C(C)CC2OC(=O)C4(C)CCCC3(C)C24)C1O (centres undefined) was tested, and the “activity change, negative = inhibition” value was 5.9%.
For Cc1ccn(-c2cc(Cl)ccc2[C@@H](Oc2cc(-c3ccc(C[C@H](N)C(=O)O)cc3)nc(N)n2)C(F)(F)F)n1, the “activity change, negative = inhibition” value was -2.74%.
In the case of C=C1CC[C@]2(C(=O)O[C@@H]3O[C@H](CO)[C@@H](O)[C@H](O)[C@H]3O)CC[C@]3(C)C(=CCC4[C@@]5(C)C[C@H](O)[C@@H](O[C@@H]6O[C@H](C(=O)O)[C@@H](O)[C@H](O)[C@H]6O)[C@](C)(C=O)C5CC[C@]43C)C2C1 (some centres undefined), the “activity change, negative = inhibition” value is reported as 16.3% [at 16.9 µM].
For Cn1cc(S(C)=O)c(=O)c2ccc(F)cc21 (centres undefined), the “activity change, negative = inhibition” value was 2.08%.
For COC(=O)C1=CO[C@@H](O[C@@H]2O[C@H](CO)[C@@H](O)[C@H](O)[C@H]2O)[C@@H]2[C@@](C)(O)[C@@H](O)C[C@]12O, the “activity change, negative = inhibition” value was 18.4% [at 28 µM].
For CCC[C@@H]1O[C@@H]2C[C@H]3[C@@H]4CCC5=CC(=O)C=C[C@]5(C)[C@H]4[C@@H](O)C[C@]3(C)[C@]2(C(=O)CO)O1, the “activity change, negative = inhibition” value was 2.93%.
With CC1(C)CC[C@]2(C(=O)O)[C@H](O)C[C@]3(C)C(=CCC4[C@@]5(C)CC[C@H](O[C@@H]6OC[C@@H](O)[C@H](O)[C@H]6O)[C@@](C)(C(=O)O)C5CC[C@]43C)[C@@H]2C1 (some centres undefined) the “activity change, negative = inhibition” value was 3.4% [at 16.9 µM].
CC(=O)c1[nH]cc(CCC(=O)O)c1CC(=O)O was tested, and the “activity change, negative = inhibition” value was -4.19%.
In the case of C=CC(C)(O)CC/C=C(\C)C(=O)OC1C(O)C(CO)OC(OC(=O)C23CCC(C)(C)CC2C2=CCC4C5(C)CCC(OC6OC(COC7OCC(OC(C)=O)C(O)C7OC7OC(COC(C)=O)C(O)C(O)C7O)C(O)C(O)C6O)C(C)(C)C5CCC4(C)C2(C)C(O)C3O)C1OC1OCC(OC2OCC(O)C(OC3OCC(O)C(O)C3O)C2O)C(O)C1O (centres undefined), the activity change, negative = inhibition is reported as 5.34% [at 11.2 µM].
CCOc1ccc(-n2c(C(C)N(Cc3cccnc3)C(=O)Cc3ccc(F)c(C(F)(F)F)c3)nc3ncccc3c2=O)cc1 (centres undefined) was tested, and the “activity change, negative = inhibition” value was -0.178%.
With CC1OC(OCC2OC(OC3CCC4(C)C(CCC5(C)C4CC=C4C6CC(C)(C)CCC6(C(=O)OC6OC(CO)C(O)C(O)C6O)CCC45C)C3(C)CO)C(O)C(O)C2O)C(O)C(O)C1O (centres undefined) the “activity change, negative = inhibition” value was 0.385% [at 16.9 µM].
For CC1(C)CCCC2(C)C1C(O)C=C(CO)C2(O)CO (centres undefined), the “activity change, negative = inhibition” value was -4.57%.
C=CC1(C)CC2=CCC3C(C)(C(=O)O)CCCC3(C)C2CC1OC(C)=O (centres undefined) was tested, and the “activity change, negative = inhibition” value was -1.25%.
With O=C1NC(=Nc2ccccc2F)S/C1=C\c1ccc(C(=O)O)cc1 the “activity change, negative = inhibition” value was 4.91%.
In the case of C[C@@]12C[C@]3(O)O[C@H](O1)[C@]1(COC(=O)c4ccccc4)[C@H]3C[C@@]12O[C@@H]1O[C@H](CO)[C@@H](O)[C@H](O)[C@H]1O, the “activity change, negative = inhibition” value is reported as 7.06% [at 28 µM].
In the case of Cc1ccccc1-n1c([C@H](C)Nc2nc(N)nc3nc[nH]c23)nc2cccc(C)c2c1=O, the “activity change, negative = inhibition” value is reported as -0.691%.
With CC1(C)CC[C@]2(C(=O)O[C@@H]3O[C@H](CO)[C@@H](O)[C@H](O)[C@H]3O)CC[C@]3(C)C(=CCC4[C@@]5(C)CC[C@H](O[C@@H]6O[C@H](C(=O)O)[C@@H](O)[C@H](O)[C@H]6O)C(C)(C)C5CC[C@]43C)C2C1 (some centres undefined) the “activity change, negative = inhibition” value was -0.612% [at 16.9 µM].
In the case of COC1CC(=O)C23C(=O)NC(Cc4c[nH]c5ccccc45)C2C(C)C2(C)OC2C3/C=C/CC(C)CC1O (centres undefined), the “activity change, negative = inhibition” value is reported as 1.06% [at 28 µM].

These compounds were tested against Retinaldehyde dehydrogenase 3 (Homo sapiens) (UniProt P47895) (assay: qHTS for Inhibitors of the Aldehyde Dehydrogenase Family (ALDH1A3) Primary screen (AID 2061315;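 also: plate controls were DMSO vehicle for no effect and reference inhibitor for full effect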)). Settings: ALDH inhibition qHTS; series mostly up to 56 µM; activity change, negative = inhibition: at the top concentration.
In the case of CSCC1OC(n2cnc3c(N)ncnc32)C(O)C1O (centres undefined), the “activity change, negative = inhibition” value is reported as 4.59%.
In the case of C[C@@H]1C[C@H](O)/C=C/[C@H](O)[C@@H](O)CC(=O)O1, the “activity change, negative = inhibition” value is reported as 7.21%.
